# In PMC5700166:
# Numbering of substitutions follows the chain as printed.
# Tests used:
# Test in all cases: protein-binding microarray (PBM); PBM: ~300 nM protein, 6 mM HEPES pH 7.8, 80 mM KCl, 0.5 mM EDTA, 0.5 mM EGTA, 6% glycerol, 35 ng/ul poly-dIdC, 1% milk, 1 h, room temperature; Ap Aiptasia and Nv Nematostella (sea anemones) / Co Capsaspora / Aq Amphimedon (sponge) / Dm Drosophila / Hu human; RHD is the Rel homology domain; high values mean tight binding
# Details in all cases: dsDNA, one strand shown
# [1] = biological target: T1, GST-Ap-NF-kB RHD (Exaiptasia pallida (Aiptasia), UniProt A0A913YAJ5 2-422)
# T1 sequence: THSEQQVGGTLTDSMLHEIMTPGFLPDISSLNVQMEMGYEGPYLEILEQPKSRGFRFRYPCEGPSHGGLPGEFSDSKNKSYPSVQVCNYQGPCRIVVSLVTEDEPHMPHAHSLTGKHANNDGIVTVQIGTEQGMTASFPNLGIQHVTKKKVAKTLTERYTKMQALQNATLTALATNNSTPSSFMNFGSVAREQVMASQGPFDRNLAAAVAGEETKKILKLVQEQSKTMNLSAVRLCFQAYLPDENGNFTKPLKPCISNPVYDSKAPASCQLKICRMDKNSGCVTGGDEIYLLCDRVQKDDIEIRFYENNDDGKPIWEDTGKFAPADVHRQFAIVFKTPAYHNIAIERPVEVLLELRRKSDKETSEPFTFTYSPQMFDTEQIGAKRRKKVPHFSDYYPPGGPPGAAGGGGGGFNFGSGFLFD
# [2] = biological target: T2, GST-Nv-NF-kB (Cys allele) (Nematostella vectensis, UniProt E5G601 2-411)
# T2 sequence: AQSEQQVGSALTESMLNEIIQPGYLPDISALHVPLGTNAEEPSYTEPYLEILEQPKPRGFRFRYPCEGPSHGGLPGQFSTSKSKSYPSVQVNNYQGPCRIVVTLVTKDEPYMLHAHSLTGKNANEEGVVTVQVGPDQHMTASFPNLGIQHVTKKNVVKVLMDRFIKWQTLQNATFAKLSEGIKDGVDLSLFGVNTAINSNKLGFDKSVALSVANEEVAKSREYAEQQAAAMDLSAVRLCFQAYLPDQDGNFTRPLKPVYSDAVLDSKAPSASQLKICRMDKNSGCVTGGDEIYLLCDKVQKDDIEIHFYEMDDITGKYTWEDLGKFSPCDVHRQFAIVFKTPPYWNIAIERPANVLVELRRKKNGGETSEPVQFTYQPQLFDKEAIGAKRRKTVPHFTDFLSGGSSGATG
# [3] = biological target: T3, GST-Nv-NF-kB (Ser allele) (Nematostella vectensis, UniProt A7UNT2 2-411)
# T3 sequence: T2 sequence with Q21R, C66S, S207N, E215Q, V217A, E225K, A268E, D399E
# [4] = biological target: T4, GST-Co-NF-kB (Capsaspora owczarzaki, UniProt F1ARL5 200-546)
# T4 sequence: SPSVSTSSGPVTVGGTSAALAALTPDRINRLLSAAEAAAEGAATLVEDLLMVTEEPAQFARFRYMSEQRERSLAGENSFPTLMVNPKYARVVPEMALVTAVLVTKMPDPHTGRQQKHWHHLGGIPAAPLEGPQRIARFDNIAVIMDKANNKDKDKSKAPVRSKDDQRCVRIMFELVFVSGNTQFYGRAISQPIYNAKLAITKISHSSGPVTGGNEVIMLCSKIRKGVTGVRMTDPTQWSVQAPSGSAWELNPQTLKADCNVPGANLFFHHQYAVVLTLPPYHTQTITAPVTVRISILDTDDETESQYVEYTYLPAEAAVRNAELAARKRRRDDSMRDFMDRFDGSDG
# [5] = biological target: T5, GST-Dm-Relish (Drosophila melanogaster, UniProt Q94527 99-473)
# T5 sequence: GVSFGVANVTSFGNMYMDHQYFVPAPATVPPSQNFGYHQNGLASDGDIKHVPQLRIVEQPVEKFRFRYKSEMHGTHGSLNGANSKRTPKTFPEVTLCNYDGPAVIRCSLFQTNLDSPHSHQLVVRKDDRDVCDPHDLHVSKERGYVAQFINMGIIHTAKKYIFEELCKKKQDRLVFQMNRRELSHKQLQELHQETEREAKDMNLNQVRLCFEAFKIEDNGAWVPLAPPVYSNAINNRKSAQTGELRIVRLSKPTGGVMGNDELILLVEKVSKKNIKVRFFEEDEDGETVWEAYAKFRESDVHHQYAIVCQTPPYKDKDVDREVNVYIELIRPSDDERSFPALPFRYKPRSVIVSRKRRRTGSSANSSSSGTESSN
# [6] = biological target: T6, GST-Aq-NF-kB (Amphimedon queenslandica, UniProt A9Y5G7 2-389)
# T6 sequence: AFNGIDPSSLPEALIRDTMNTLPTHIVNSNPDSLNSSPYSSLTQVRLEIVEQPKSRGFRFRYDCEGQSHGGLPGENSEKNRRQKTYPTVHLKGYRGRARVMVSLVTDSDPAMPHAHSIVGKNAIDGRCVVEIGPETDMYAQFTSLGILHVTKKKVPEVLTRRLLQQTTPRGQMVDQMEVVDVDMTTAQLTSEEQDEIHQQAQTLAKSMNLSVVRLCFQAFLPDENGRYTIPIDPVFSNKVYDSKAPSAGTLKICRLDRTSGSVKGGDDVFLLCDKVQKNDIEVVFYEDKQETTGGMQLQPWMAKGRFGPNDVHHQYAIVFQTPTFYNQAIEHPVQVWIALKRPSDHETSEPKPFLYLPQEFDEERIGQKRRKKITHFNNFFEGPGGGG
# [7] = biological target: GST-Hu-p50 (Homo sapiens, UniProt P19838 7-356)
# GST-Hu-p50, sequence (P19838 7-356): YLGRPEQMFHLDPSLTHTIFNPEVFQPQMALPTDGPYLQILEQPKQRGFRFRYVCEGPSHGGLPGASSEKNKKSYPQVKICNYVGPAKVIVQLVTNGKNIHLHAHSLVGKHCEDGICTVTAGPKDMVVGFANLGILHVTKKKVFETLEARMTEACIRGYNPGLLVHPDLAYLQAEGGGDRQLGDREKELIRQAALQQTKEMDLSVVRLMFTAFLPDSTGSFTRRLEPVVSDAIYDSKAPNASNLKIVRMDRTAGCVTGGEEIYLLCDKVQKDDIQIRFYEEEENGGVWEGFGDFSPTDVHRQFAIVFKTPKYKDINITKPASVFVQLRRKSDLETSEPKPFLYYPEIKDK
Sequence,binding signal [1],binding signal [2],binding signal [3],binding signal [4],binding signal [5],binding signal [6],binding signal [7]
CCGATTAACATCAGAAAAGCCCCTGATGTTAATCGGGTCTTGATTCGCTTGACGCTGCTG,7.38 z-score,9.78 z-score,7.32 z-score,1.37 z-score,8.04 z-score,7.96 z-score,6.71 z-score
CCGATTAACATCAAAAGTCCCCCTGATGTTAATCGGGTCTTGATTCGCTTGACGCTGCTG,8.58 z-score,8.14 z-score,8.36 z-score,7.93 z-score,9.15 z-score,7.54 z-score,6.72 z-score
CCGATTAACATCACTATTTCCCCTGATGTTAATCGGGTCTTGATTCGCTTGACGCTGCTG,6.35 z-score,7.42 z-score,9.8 z-score,8.77 z-score,3.62 z-score,4.85 z-score,6.08 z-score
CCGATTAACATCAGAAATGTCCCTGATGTTAATCGGGTCTTGATTCGCTTGACGCTGCTG,2.83 z-score,4.85 z-score,4.61 z-score,1.29 z-score,3.1 z-score,4.94 z-score,4.36 z-score
CCGATTAACATCAGGGTTTTACCTGATGTTAATCGGGTCTTGATTCGCTTGACGCTGCTG,2.62 z-score,3.71 z-score,4.37 z-score,2.01 z-score,6.46 z-score,6.12 z-score,3.39 z-score
CCGATTAACATCACAACTCCCCCTGATGTTAATCGGGTCTTGATTCGCTTGACGCTGCTG,5.84 z-score,4.69 z-score,5.89 z-score,6.16 z-score,3.67 z-score,5.15 z-score,5.55 z-score
CCGATTAACATCAAAACTCCCCTTGATGTTAATCGGGTCTTGATTCGCTTGACGCTGCTG,8.31 z-score,7.73 z-score,8.37 z-score,4.59 z-score,7.49 z-score,7.22 z-score,6.44 z-score
CCGATTAACATCACGTTTCCCCCTGATGTTAATCGGGTCTTGATTCGCTTGACGCTGCTG,6.91 z-score,6.46 z-score,9.03 z-score,9.58 z-score,2.71 z-score,5.17 z-score,6.64 z-score
CCGATTAACATCAAGAATTCCCCTGATGTTAATCGGGTCTTGATTCGCTTGACGCTGCTG,9.76 z-score,11.7 z-score,12.3 z-score,7.33 z-score,8.81 z-score,8.32 z-score,7.54 z-score
CCGATTAACATCAGGGCTTCCCCTGATGTTAATCGGGTCTTGATTCGCTTGACGCTGCTG,9.17 z-score,10.8 z-score,8.58 z-score,4.03 z-score,10.4 z-score,9.48 z-score,6.74 z-score
CCGATTAACATCAAGATTTTCCCTGATGTTAATCGGGTCTTGATTCGCTTGACGCTGCTG,4.58 z-score,6.22 z-score,7.42 z-score,5.04 z-score,1.5 z-score,5.78 z-score,4.29 z-score
CCGATTAACATCAAAACCTCCCCTGATGTTAATCGGGTCTTGATTCGCTTGACGCTGCTG,5.96 z-score,5.34 z-score,7 z-score,6.47 z-score,3.36 z-score,4.96 z-score,4.55 z-score
CCGATTAACATCAAATGCCCCCCTGATGTTAATCGGGTCTTGATTCGCTTGACGCTGCTG,5.13 z-score,4.38 z-score,3.91 z-score,5.28 z-score,4.71 z-score,5.31 z-score,4.49 z-score
CCGATTAACATCAGGGGAAACCATGATGTTAATCGGGTCTTGATTCGCTTGACGCTGCTG,6.6 z-score,7.42 z-score,10.1 z-score,8.24 z-score,6.18 z-score,5.84 z-score,5.64 z-score
CCGATTAACATCAATTTTCCCCATGATGTTAATCGGGTCTTGATTCGCTTGACGCTGCTG,6.24 z-score,7.68 z-score,9.27 z-score,9.2 z-score,2.3 z-score,5.53 z-score,6.08 z-score
CCGATTAACATCAAGGGGGAGAATGATGTTAATCGGGTCTTGATTCGCTTGACGCTGCTG,5.78 z-score,6.63 z-score,7.33 z-score,7.92 z-score,2.2 z-score,4.93 z-score,6.83 z-score
CCGATTAACATCAGATACTCCCCTGATGTTAATCGGGTCTTGATTCGCTTGACGCTGCTG,5.47 z-score,4.28 z-score,4.21 z-score,4.31 z-score,1.86 z-score,4.46 z-score,3.57 z-score
CCGATTAACATCAACATTCCCCCTGATGTTAATCGGGTCTTGATTCGCTTGACGCTGCTG,7.55 z-score,8.25 z-score,8.8 z-score,9.34 z-score,4.3 z-score,6.29 z-score,6.48 z-score
CCGATTAACATCAAATAAACCCCTGATGTTAATCGGGTCTTGATTCGCTTGACGCTGCTG,4.74 z-score,5.11 z-score,4.3 z-score,2.32 z-score,6.13 z-score,5.4 z-score,4.96 z-score
CCGATTAACATCAGGGGGAGAACTGATGTTAATCGGGTCTTGATTCGCTTGACGCTGCTG,6.04 z-score,5.02 z-score,6.45 z-score,7.22 z-score,6.51 z-score,4.8 z-score,5.85 z-score
CCGATTAACATCAGGGGATATTATGATGTTAATCGGGTCTTGATTCGCTTGACGCTGCTG,7.99 z-score,7.96 z-score,9.17 z-score,4.65 z-score,6.28 z-score,6.34 z-score,6.06 z-score
CCGATTAACATCAGGGGGAAAACTGATGTTAATCGGGTCTTGATTCGCTTGACGCTGCTG,8.4 z-score,8.08 z-score,9.8 z-score,11.7 z-score,7.59 z-score,7.21 z-score,7.47 z-score
CCGATTAACATCAGGGAAATCAATGATGTTAATCGGGTCTTGATTCGCTTGACGCTGCTG,2.16 z-score,3.6 z-score,4.65 z-score,3.49 z-score,1.09 z-score,2.67 z-score,2.57 z-score
CCGATTAACATCACAGTCCCCCCTGATGTTAATCGGGTCTTGATTCGCTTGACGCTGCTG,5.98 z-score,5.07 z-score,5.18 z-score,5.62 z-score,4.6 z-score,4.63 z-score,4.33 z-score
